According to PubChem BioAssay (EPA / NIEHS):
Active and inactive are the calls of the source. Rule for the calls: active = hit-call score of the fitted dose curve at least 0.9, where 1 is the maximum; inactive = score below 0.9.

Experiment: APR_HepG2_StressKinase_1hr: Apredica 1-hour HepG2 Assay for Stress Kinase (AID 2282906)
Conditions: HepG2 stress kinase (phospho-c-Jun) imaging, actives raise or lower the signal
Procedure: APR_HepG2_1hr is a cell-based, multiplexed-readout assay that uses HepG2, a human liver cell line, with measurements taken at 1 hour after chemical dosing in a 384-well plate.APR_HepG2_StressKinase_1hr is one of 10 assay component(s) measured or calculated from the APR_HepG2_1hr assay. It is designed to make measurements of enzyme activity, a form of enzyme reporter, as detected with fluorescence intensity signals by HCS Fluorescent Imaging technology.Data from the assay component APR_HepG2_StressKinase_1hr was analyzed into 1 assay endpoint. This assay endpoint, APR_HepG2_StressKinase_1hr, was analyzed with bidirectional fitting relative to DMSO as the negative control and baseline of activity. Using a type of enzyme reporter, measures of protein for gain or loss-of-signal activity can be used to understand the signaling at the pathway-level as they relate to the gene . Furthermore, this assay endpoint can be referred to as a primary readout, because this assay has produced multiple assay endpoints where this one serves a signaling function. To generalize the intended target to other relatable targets, this assay endpoint is annotated to the cell cycle intended target family, where the subfamily is stress response.
Cells were treated with dimethyl sulfoxide (DMSO) as a solvent control at a final concentration of 0.5% v/v or with compounds in DMSO with a resulting final DMSO concentration of 0.5% v/v. Compound treatment was done at concentrations of 0.39, 0.78, 1.56, 3.12, 6.24, 12.5, 25, 50, 100, and 200 uM in duplicate on each plate. Cells were treated with compounds for 1, 24, or 72 hr. Carbonyl […] m-chloro-phenylhydrazone (CCCP) and taxol were used as positive controls for mitochondrial function and cytoskeletal stability, respectively; DMSO served as the negative control for this experiment. Cells were fixed by the direct addition of 50 uL formaldehyde in Hank's Balanced Salt Solution (HBSS) to a final concentration of 3.7%. After incubation in the fixation medium for 30 min at room temperature (293-298 K), cells were rinsed twice with HBSS and treated with cell permeabilization buffer (16 uL of 0.5% Triton X-100) for 10 min at room temperature (293-298 K) before labeling. For mitochondrial membrane potential and mitochondrial measurements, pre-fixed cells were incubated with 50 uL of MitoTracker Red CMXRos (Invitrogen) at a concentration of 250 nM for 30 min before fixation. In the remaining cases, post-fixed cells were labeled by incubation with a multiplexed mixture of primary antibodies in HBSS for 60 min at room temperature (293-298 K) to detect immunoreactivity of c-Jun (1:500), phospho-histone H3 (1:100), phospho-histone H2A.x (1:200), p53 (1:400), alpha-tubulin (1:200) and Hoechst 33342 (2 ug/mL). Cells were labeled for multiplexed imaging on two separate plates: a) Hoechst 33342, MitoTracker Red, phospho-histone H3, and alpha-tubulin, and b) Hoechst 33342, phospho-histone H2A.x, and c-Jun. A final rinse with HBSS (50 uL) was performed before analysis. The primary and secondary antibodies for the proteins were phospho-histone H3 (rabbit anti-phospho-histone H3 and FITC-donkey anti-rabbit IgG), phospho-histone H2A.x (mouse anti-phospho-histone H2A.x and FITC-donkey anti-mouse IgG), c-Jun (rabbit anti-phospho-c-Jun and Cy3-donkey anti-rabbit IgG), p53 (sheep anti-p53 and Cy5-donkey anti-sheep IgG), alpha-tubulin (mouse anti-alpha-tubulin and Cy5-donkey anti-mouse IgG). These antibodies are available as the CellCiphr HepG2 assay kit (Millipore).Digital images of each well were captured using a Cellomics ArrayScan VTI (Thermo Scientific Cellomics) (0.8 NA objective, 0.63x optical coupler, and XF-93 filter set) at 20x magnification. The images were acquired using the autofocus feature of the ArrayScan instrument, which entails the following steps. First, the camera focuses on channel 1 (Hoechst 33342), where nuclei are identified. Second, a Z offset of 1 um is used for capturing mitochondria (MitoTracker Red). […]

Compound | outcome | AC50
CO/N=C(/C1=NOCCO1)c1ccccc1Oc1ncnc(Oc2ccccc2Cl)c1F | inactive | 
COCc1cnc(C2=NC(C)(C(C)C)C(=O)N2)c(C(=O)O)c1 (stereo not given) | inactive | 
CN/C(=N\[N+](=O)[O-])NCc1cnc(Cl)s1 | inactive | 
CCOP(=O)(OCC)Oc1nc(Cl)c(Cl)cc1Cl | inactive | 
CC(C)Nc1nc(Cl)nc(NC(C)C)n1 | inactive | 
CCCCC(C#N)(Cn1cncn1)c1ccc(Cl)cc1 (stereo not given) | inactive | 
CCCCOCN(C(=O)CCl)c1c(CC)cccc1CC |  | 47.5 µM (active)
O=C1C2CC=CCC2C(=O)N1SC(Cl)(Cl)Cl (stereo not given) |  | 87.6 µM (active)
O=c1n(Cl)c(=O)n(Cl)c(=O)n1Cl | inactive | 
O=C(Nc1ccccc1-c1ccc(Cl)cc1)c1cccnc1Cl | inactive | 
CCN(CC)C(=O)C(C)Oc1cccc2ccccc12 (stereo not given) | inactive | 
COP(=S)(OC)SCn1nnc2ccccc2c1=O | inactive | 
Clc1cccc(C(Cl)(Cl)Cl)n1 | inactive | 
C=C(C)CN(CC)c1c([N+](=O)[O-])cc(C(F)(F)F)cc1[N+](=O)[O-] | inactive | 
CC(C)N1C(=O)c2ccccc2NS1(=O)=O | inactive | 
CCOc1cc(C(C)(C)C)ccc1C1COC(c2c(F)cccc2F)=N1 (stereo not given) | inactive | 
Cc1c(COC(=O)[C@@H]2[C@H](/C=C(\Cl)C(F)(F)F)C2(C)C)cccc1-c1ccccc1 | inactive | 
C=CCOC(=O)C(C)(C)OC(=O)c1cc(-n2c(=O)cc(C(F)(F)F)n(C)c2=O)ccc1Cl | inactive | 
COC(=O)N(C(=O)N1CO[C@@]2(C(=O)OC)Cc3cc(Cl)ccc3C2=N1)c1ccc(OC(F)(F)F)cc1 | inactive | 
COCC(C)N(C(=O)CCl)c1c(C)csc1C (stereo not given) | inactive | 

Compound | outcome | AC50
Cc1cnc(C2=NC(C)(C(C)C)C(=O)N2)c(C(=O)O)c1 (stereo not given) | inactive | 
COCC(=O)N(c1c(C)cccc1C)C(C)C(=O)OC (stereo not given) | inactive | 
CC(C)NC(=O)N1CC(=O)N(c2cc(Cl)cc(Cl)c2)C1=O | inactive | 
Nc1c(Cl)c(Cl)nc(C(=O)O)c1Cl | inactive | 
CCNC(=O)NC(=O)C(C#N)=NOC | inactive | 
Nc1cnn(-c2ccccc2)c(=O)c1Cl | inactive | 
CCOP(=S)(OCC)Oc1nc(Cl)n(C(C)C)n1 | inactive | 
CSC(=O)c1c(C(F)F)nc(C(F)(F)F)c(C(=O)SC)c1CC(C)C | inactive | 
CC1(C)C(C(=O)OC(C#N)c2cccc(Oc3ccccc3)c2)C1(C)C (stereo not given) | inactive | 
Cc1cc(C)nc(Nc2ccccc2)n1 | inactive | 
CCC(C)n1c(=O)[nH]c(C)c(Br)c1=O (stereo not given) | inactive | 
CCOC(=O)C(C)OC(=O)c1cc(Oc2ccc(C(F)(F)F)cc2Cl)ccc1[N+](=O)[O-] (stereo not given) | inactive | 
COc1ccc(-c2ccccc2)cc1NNC(=O)OC(C)C | inactive | 
COC(=O)c1c(C(F)F)nc(C(F)(F)F)c(C2=NCCS2)c1CC(C)C | inactive | 
Nc1c(Cl)c(F)nc(OCC(=O)O)c1Cl | inactive | 
COP(=S)(OC)Oc1ccc([N+](=O)[O-])c(C)c1 | inactive | 
CCN(CC)c1nc(C)cc(OP(=S)(OC)OC)n1 | inactive | 
Clc1nc(Cl)nc(Nc2ccccc2Cl)n1 | inactive | 
CC1(C)CON(Cc2ccccc2Cl)C1=O | inactive | 
COc1cc(Cl)c(OC)cc1Cl | inactive | 
